# What was measured:
# Assay in all cases: DAPPL (digital affinity profiling via proximity ligation, sequencing); 10 mM Tris-HCl pH 7.5, 50 mM NaCl, 1 mM DTT, 4% glycerol, room temperature, 30 min; GST-TFs on glutathione beads, 16-mer random dsDNA library, 0.1% formaldehyde crosslink after washing; high values mean tight binding
# FEV = target: T1, FEV (Homo sapiens, UniProt Q99581 1-238); details: protein: recombinant; tags: N-terminal GST; dsDNA, one strand shown
# T1 sequence: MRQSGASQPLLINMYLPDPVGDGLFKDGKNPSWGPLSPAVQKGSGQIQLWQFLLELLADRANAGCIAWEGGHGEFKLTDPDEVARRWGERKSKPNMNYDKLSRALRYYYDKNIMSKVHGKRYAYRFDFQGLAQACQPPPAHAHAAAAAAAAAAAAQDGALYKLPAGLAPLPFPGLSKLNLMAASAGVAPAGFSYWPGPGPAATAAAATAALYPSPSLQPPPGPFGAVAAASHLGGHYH
# Procedure, shortened: (§1)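 Yeast served to express human transcription factors as GST fusions, which were then captured on glutathione beads and labelled with DNA barcodes. Pooled with a tag-only sample, they were incubated with 200 nmole of a 16-mer random double-stranded DNA library for 30 min at room temperature in Tris/NaCl/DTT/glycerol buffer, washed, crosslinked with 0.1% formaldehyde, ligated by proximity, amplified by PCR and sequenced. Dividing each hexamer's read frequency for a factor by its frequency for the tag-only sample gives the binding signal.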
# ETV5 = ETV5 (Homo sapiens, UniProt P41161 1-510); details: protein: recombinant; tags: N-terminal GST; dsDNA, one strand shown
# Chain of ETV5 (P41161 whole entry): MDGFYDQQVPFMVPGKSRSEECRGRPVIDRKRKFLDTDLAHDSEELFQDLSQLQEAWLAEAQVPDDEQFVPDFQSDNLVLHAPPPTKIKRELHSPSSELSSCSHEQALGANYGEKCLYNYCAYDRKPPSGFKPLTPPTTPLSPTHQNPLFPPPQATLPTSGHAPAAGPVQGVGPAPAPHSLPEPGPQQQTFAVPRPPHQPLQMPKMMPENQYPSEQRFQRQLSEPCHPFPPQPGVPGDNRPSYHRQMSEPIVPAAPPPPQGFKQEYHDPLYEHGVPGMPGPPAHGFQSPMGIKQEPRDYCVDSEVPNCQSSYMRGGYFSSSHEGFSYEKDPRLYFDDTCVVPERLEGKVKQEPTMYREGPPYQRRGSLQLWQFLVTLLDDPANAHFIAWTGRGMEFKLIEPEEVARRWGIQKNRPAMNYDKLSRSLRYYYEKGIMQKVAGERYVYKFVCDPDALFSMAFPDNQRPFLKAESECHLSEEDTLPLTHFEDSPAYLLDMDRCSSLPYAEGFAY
# Procedure, shortened: as §1
# HSF1 = HSF1 (Homo sapiens, UniProt Q00613 1-529); details: protein: recombinant; tags: N-terminal GST; chain copies: 3; dsDNA, one strand shown
# Chain of HSF1 (Q00613 whole entry): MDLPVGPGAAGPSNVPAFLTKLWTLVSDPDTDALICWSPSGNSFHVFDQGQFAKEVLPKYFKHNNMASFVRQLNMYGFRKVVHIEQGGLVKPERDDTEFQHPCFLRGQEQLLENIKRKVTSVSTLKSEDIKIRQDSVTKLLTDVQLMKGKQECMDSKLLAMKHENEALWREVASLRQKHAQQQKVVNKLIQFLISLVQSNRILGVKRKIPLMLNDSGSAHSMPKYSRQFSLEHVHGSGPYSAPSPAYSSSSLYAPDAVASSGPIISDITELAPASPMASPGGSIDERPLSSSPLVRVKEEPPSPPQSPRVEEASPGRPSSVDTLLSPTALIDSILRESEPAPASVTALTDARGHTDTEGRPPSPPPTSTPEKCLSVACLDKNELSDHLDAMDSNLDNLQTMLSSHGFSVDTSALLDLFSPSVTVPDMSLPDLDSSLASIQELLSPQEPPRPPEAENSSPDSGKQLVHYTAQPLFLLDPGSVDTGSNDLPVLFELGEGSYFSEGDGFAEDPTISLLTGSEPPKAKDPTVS
# Procedure, shortened: as §1
# SPIC = target: T2, SPIC (Homo sapiens, UniProt Q8N5J4 1-248); details: protein: recombinant; tags: N-terminal GST; dsDNA, one strand shown
# T2 sequence: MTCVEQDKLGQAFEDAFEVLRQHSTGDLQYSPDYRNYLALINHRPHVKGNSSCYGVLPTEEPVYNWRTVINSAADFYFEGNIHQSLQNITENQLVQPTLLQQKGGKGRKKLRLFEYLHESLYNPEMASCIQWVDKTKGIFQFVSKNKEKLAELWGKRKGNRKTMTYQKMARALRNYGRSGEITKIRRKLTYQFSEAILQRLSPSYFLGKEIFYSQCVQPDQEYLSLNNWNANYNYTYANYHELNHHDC
# Procedure, shortened: as §1
# ELF4 = ELF4 (Homo sapiens, UniProt Q99607 1-663); details: protein: recombinant; tags: N-terminal GST; dsDNA, one strand shown
# Chain of ELF4 (Q99607 whole entry): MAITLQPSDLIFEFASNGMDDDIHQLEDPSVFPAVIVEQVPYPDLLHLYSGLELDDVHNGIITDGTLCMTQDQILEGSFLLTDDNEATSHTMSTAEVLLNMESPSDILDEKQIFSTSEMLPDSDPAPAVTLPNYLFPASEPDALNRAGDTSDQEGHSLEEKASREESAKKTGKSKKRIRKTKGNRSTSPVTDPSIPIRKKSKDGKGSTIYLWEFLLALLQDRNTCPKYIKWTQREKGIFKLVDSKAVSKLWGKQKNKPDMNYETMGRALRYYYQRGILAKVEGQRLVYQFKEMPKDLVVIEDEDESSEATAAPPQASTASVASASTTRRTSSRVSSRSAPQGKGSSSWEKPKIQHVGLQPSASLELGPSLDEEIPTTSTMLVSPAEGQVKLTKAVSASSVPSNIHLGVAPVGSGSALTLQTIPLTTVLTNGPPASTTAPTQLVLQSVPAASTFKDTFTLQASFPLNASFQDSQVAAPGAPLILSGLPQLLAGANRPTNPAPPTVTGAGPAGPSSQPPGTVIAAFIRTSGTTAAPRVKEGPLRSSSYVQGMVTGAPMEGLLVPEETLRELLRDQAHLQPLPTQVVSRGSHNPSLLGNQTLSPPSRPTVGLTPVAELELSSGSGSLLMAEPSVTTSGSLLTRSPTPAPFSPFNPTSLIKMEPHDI
# Procedure, shortened: as §1
# ELK4 = target: T3, ELK4 (Homo sapiens, UniProt P28324-2 1-405); details: protein: recombinant; tags: N-terminal GST; dsDNA, one strand shown
# T3 sequence: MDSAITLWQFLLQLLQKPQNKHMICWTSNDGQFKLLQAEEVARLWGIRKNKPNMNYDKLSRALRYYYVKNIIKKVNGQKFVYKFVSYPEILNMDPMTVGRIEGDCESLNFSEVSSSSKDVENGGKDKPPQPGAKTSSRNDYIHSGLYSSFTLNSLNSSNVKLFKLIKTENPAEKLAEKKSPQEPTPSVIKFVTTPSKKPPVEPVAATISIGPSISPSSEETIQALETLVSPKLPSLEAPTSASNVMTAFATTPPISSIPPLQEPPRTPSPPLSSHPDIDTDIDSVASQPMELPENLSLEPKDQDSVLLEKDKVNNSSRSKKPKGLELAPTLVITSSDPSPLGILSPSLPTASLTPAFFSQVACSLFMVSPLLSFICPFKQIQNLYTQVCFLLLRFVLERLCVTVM
# Procedure, shortened: as §1
# ETV2 = target: T4, ETV2 (Homo sapiens, UniProt O00321 1-342); details: protein: recombinant; tags: N-terminal GST; dsDNA, one strand shown
# T4 sequence: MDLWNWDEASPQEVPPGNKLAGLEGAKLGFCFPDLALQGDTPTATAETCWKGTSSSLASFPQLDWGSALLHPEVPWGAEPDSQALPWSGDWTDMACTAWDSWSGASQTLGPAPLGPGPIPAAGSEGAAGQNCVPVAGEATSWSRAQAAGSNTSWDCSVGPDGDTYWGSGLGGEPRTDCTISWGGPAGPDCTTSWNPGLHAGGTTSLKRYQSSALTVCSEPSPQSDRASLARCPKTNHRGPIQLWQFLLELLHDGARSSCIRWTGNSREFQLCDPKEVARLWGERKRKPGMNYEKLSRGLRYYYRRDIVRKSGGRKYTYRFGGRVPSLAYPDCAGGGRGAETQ
# Procedure, shortened: as §1
# ELF3 = target: T5, ELF3 (Homo sapiens, UniProt P78545 1-371); details: protein: recombinant; tags: N-terminal GST; dsDNA, one strand shown
# T5 sequence: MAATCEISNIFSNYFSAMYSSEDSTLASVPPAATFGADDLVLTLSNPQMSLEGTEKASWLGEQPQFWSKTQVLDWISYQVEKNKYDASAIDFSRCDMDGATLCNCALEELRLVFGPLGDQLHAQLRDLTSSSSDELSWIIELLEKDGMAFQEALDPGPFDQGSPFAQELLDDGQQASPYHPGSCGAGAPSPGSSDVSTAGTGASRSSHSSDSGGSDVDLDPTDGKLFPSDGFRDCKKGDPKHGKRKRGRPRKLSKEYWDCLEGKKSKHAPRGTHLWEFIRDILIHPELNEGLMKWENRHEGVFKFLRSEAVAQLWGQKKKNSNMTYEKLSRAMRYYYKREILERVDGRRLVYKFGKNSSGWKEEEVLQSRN
# Procedure, shortened: as §1
# CRX = CRX (Homo sapiens, UniProt O43186 1-299); details: protein: recombinant; tags: N-terminal GST; dsDNA, one strand shown
# Chain of CRX (O43186 whole entry): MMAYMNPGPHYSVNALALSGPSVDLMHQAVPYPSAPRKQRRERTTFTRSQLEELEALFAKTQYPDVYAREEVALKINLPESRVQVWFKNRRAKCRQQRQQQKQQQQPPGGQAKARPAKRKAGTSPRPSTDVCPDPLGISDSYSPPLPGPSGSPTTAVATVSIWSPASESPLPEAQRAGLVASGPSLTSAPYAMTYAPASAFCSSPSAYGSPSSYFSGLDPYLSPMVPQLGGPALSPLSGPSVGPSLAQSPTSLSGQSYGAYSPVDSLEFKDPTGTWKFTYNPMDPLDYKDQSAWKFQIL
# Procedure, shortened: as §1
# ETV1 = ETV1 (Homo sapiens, UniProt P50549 1-477); details: protein: recombinant; tags: N-terminal GST; dsDNA, one strand shown
# Chain of ETV1 (P50549 whole entry): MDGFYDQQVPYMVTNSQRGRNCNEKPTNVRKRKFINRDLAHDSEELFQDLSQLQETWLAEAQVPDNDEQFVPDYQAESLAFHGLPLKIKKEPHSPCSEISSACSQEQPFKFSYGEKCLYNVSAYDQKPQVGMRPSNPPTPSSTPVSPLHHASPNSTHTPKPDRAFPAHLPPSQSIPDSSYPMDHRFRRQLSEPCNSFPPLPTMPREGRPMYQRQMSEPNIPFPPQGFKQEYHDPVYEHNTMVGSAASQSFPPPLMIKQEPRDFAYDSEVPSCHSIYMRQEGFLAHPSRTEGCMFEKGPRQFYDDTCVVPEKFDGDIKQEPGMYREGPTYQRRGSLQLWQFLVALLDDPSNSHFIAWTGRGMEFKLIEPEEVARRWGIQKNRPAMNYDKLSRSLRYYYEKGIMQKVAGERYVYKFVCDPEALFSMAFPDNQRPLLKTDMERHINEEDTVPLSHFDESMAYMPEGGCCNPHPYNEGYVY
# Procedure, shortened: as §1
# ERF = target: T6, ERF (Homo sapiens, UniProt P50548 1-548); details: protein: recombinant; tags: N-terminal GST; dsDNA, one strand shown
# T6 sequence: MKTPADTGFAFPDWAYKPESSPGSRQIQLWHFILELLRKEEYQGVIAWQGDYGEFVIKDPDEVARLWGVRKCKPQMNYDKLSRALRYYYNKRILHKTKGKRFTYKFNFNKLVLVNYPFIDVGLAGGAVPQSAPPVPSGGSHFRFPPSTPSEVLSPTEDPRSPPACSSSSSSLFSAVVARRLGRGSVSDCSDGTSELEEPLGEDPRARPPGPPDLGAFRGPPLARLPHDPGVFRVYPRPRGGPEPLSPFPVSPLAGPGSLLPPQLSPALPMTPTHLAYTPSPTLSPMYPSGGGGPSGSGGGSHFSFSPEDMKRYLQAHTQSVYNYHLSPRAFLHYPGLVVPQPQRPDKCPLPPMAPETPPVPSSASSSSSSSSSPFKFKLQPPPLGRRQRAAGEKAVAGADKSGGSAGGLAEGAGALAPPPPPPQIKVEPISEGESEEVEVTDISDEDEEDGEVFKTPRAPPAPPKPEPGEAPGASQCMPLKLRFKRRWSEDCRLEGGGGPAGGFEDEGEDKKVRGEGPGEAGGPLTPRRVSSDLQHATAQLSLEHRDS
# Procedure, shortened: as §1
# ETV3L = target: T7, ETV3L (Homo sapiens, UniProt Q6ZN32 1-361); details: protein: recombinant; tags: N-terminal GST; dsDNA, one strand shown
# T7 sequence: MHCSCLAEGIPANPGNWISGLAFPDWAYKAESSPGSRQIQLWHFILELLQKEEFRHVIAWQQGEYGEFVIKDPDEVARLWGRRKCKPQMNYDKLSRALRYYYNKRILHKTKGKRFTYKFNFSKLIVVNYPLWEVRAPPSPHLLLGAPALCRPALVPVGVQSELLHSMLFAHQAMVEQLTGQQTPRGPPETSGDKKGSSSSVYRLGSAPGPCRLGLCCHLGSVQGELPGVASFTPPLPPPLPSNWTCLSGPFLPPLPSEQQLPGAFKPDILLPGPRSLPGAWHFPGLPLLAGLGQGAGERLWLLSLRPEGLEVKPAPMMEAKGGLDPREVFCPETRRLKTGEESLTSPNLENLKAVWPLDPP
# Procedure, shortened: as §1
# ETS2 = target: T8, ETS2 (Homo sapiens, UniProt P15036 1-469); details: protein: recombinant; tags: N-terminal GST; dsDNA, one strand shown
# T8 sequence: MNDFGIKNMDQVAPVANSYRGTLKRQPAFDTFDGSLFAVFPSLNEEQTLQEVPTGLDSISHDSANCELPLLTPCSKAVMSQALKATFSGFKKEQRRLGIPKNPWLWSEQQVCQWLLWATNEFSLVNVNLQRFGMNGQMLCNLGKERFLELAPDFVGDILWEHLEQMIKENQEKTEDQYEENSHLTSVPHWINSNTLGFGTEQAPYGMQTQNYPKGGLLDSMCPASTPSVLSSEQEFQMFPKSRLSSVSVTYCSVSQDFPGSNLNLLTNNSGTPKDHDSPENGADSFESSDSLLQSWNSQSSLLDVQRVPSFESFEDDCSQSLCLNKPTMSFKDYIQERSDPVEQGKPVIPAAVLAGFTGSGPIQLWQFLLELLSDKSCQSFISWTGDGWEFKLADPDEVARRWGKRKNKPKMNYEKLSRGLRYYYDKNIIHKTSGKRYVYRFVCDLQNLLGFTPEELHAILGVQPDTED
# Procedure, shortened: as §1
# SPDEF = target: T9, SPDEF (Homo sapiens, UniProt O95238 1-335); details: protein: recombinant; tags: N-terminal GST; dsDNA, one strand shown
# T9 sequence: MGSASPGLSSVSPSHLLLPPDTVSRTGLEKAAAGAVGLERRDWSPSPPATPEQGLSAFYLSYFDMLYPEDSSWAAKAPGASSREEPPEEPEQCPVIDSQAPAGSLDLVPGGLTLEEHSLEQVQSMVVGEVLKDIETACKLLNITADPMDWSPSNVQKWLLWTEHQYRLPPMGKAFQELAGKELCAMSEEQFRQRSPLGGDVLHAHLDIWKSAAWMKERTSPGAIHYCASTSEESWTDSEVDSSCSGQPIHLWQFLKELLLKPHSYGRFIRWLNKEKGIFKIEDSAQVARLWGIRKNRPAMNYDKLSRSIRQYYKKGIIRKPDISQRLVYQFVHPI
# Procedure, shortened: as §1
# ETV7 = target: T10, ETV7 (Homo sapiens, UniProt Q9Y603 1-341); details: protein: recombinant; tags: N-terminal GST; dsDNA, one strand shown
# T10 sequence: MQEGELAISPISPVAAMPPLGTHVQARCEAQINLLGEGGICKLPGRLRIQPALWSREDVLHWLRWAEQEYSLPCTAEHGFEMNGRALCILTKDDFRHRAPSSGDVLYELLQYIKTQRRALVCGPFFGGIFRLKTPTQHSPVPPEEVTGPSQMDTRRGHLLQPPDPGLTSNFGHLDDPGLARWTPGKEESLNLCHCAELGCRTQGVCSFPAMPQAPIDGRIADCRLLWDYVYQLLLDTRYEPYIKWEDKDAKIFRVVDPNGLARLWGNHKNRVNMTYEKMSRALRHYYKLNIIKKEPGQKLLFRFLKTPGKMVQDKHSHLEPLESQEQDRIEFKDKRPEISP
# Procedure, shortened: as §1
# ELF5 = target: T11, ELF5 (Homo sapiens, UniProt Q9UKW6-2 1-255); details: protein: recombinant; tags: N-terminal GST; dsDNA, one strand shown
# T11 sequence: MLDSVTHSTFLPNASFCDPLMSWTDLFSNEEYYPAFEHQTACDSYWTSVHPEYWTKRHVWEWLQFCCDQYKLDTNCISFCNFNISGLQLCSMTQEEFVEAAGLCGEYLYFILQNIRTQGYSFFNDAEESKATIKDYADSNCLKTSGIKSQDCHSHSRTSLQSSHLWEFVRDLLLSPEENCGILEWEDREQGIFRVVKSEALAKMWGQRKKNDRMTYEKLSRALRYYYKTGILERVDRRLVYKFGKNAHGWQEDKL
# Procedure, shortened: as §1
# ETV3 = target: T12, ETV3 (Homo sapiens, UniProt P41162-2 1-143); details: protein: recombinant; tags: N-terminal GST; dsDNA, one strand shown
# T12 sequence: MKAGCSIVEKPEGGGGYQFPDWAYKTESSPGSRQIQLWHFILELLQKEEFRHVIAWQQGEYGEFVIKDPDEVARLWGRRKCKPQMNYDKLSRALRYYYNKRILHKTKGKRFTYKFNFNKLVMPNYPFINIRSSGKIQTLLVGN
# Procedure, shortened: as §1
# ETV6 = ETV6 (Homo sapiens, UniProt P41212 1-452); details: protein: recombinant; tags: N-terminal GST; dsDNA, one strand shown
# Chain of ETV6 (P41212 whole entry): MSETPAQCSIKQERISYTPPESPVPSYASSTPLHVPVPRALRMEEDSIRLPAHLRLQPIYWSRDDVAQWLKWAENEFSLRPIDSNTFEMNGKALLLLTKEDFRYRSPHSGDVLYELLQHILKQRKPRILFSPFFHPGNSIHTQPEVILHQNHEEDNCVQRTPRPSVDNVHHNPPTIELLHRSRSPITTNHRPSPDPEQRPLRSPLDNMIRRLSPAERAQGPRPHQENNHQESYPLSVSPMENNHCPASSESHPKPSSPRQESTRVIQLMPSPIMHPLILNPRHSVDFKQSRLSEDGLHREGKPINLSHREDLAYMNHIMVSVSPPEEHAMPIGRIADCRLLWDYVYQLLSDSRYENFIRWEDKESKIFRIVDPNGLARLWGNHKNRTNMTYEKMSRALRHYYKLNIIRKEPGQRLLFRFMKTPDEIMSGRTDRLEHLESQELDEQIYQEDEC
# Procedure, shortened: as §1
sequence,measurement,setting,value
TATTCG,binding signal,FEV,"1.06 fold enrichment (6-mer frequency, TF over GST control)"
same,binding signal,ETV5,"1.11 fold enrichment (6-mer frequency, TF over GST control)"
same,binding signal,HSF1,"1.64 fold enrichment (6-mer frequency, TF over GST control)"
same,binding signal,SPIC,"1.17 fold enrichment (6-mer frequency, TF over GST control)"
same,binding signal,ELF4,"1.17 fold enrichment (6-mer frequency, TF over GST control)"
same,binding signal,ELK4,"1.22 fold enrichment (6-mer frequency, TF over GST control)"
same,binding signal,ETV2,"1.24 fold enrichment (6-mer frequency, TF over GST control)"
same,binding signal,ELF3,"1.35 fold enrichment (6-mer frequency, TF over GST control)"
same,binding signal,CRX,"1.43 fold enrichment (6-mer frequency, TF over GST control)"
same,binding signal,ETV1,"1.05 fold enrichment (6-mer frequency, TF over GST control)"
same,binding signal,ERF,"1.17 fold enrichment (6-mer frequency, TF over GST control)"
same,binding signal,ETV3L,"1.16 fold enrichment (6-mer frequency, TF over GST control)"
same,binding signal,ETS2,"1.13 fold enrichment (6-mer frequency, TF over GST control)"
same,binding signal,SPDEF,"1.1 fold enrichment (6-mer frequency, TF over GST control)"
same,binding signal,ETV7,"1.19 fold enrichment (6-mer frequency, TF over GST control)"
same,binding signal,ELF5,"1.09 fold enrichment (6-mer frequency, TF over GST control)"
same,binding signal,ETV3,"1.19 fold enrichment (6-mer frequency, TF over GST control)"
same,binding signal,ETV6,"1.02 fold enrichment (6-mer frequency, TF over GST control)"

# Reference: publication PMC7862700, “An all-to-all approach to the identification of sequence-specific readers for epigenetic DNA modifications on cytosine”
